# Results filed as inconclusive are left out. Calls of active or inactive are those of the source. Unless noted, the call rests on the fitted dose curve; in most records, active means well fitted curve in the direction sought with a large enough effect; inconclusive means small, poorly fitted or top-dose-only effect, or another doubt; inactive means no such curve, though single readings can be large; an effect the other way counts as inactive or inconclusive.
# Key:
# [1] = biological target: ATP-dependent 6-phosphofructokinase (Trypanosoma brucei brucei) (UniProt O15648); experiment: qHTS Assay to Find Inhibitors of T. brucei phosphofructokinase: hit validation (AID 492961);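 further: luminescence reports ADP formed as PFK phosphorylates fructose-6-phosphate with ATP; on the % scale 0 is the no-effect control and ±100 the full control effect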
# ATP-dependent 6-phosphofructokinase (Trypanosoma brucei brucei), sequence (O15648 whole entry, looked up): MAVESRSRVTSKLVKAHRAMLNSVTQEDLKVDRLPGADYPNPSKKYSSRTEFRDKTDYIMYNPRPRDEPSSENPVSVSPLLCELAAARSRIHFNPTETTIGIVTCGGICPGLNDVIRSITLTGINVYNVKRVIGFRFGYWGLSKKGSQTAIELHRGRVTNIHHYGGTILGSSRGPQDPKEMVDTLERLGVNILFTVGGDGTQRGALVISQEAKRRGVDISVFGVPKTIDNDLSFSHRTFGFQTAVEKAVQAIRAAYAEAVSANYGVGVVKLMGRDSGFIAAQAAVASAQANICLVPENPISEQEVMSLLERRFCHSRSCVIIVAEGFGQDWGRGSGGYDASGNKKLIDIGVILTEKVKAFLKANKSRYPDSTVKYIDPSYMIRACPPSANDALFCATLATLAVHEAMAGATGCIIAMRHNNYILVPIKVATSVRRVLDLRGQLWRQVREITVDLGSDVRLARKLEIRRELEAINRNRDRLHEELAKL
# How it was run: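 Inhibition of parasite PFK is measured as reduced ADP formation, quantified via luciferase after ATP depletion. Assay used 0.1 mM ATP, 0.5 mM F6P, 1.25 nM enzyme, 45 min incubation.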
# [2] = biological target: Ubiquitin carboxyl-terminal hydrolase 1 (Homo sapiens) (UniProt O94782); experiment: Inhibitors of USP1/UAF1: Pilot qHTS (AID 504865); further: potency means the concentration at half of the fitted maximal effect; nearly all actives have a fitted effect of over 35% in size
# Ubiquitin carboxyl-terminal hydrolase 1 (Homo sapiens), sequence (O94782 whole entry, looked up): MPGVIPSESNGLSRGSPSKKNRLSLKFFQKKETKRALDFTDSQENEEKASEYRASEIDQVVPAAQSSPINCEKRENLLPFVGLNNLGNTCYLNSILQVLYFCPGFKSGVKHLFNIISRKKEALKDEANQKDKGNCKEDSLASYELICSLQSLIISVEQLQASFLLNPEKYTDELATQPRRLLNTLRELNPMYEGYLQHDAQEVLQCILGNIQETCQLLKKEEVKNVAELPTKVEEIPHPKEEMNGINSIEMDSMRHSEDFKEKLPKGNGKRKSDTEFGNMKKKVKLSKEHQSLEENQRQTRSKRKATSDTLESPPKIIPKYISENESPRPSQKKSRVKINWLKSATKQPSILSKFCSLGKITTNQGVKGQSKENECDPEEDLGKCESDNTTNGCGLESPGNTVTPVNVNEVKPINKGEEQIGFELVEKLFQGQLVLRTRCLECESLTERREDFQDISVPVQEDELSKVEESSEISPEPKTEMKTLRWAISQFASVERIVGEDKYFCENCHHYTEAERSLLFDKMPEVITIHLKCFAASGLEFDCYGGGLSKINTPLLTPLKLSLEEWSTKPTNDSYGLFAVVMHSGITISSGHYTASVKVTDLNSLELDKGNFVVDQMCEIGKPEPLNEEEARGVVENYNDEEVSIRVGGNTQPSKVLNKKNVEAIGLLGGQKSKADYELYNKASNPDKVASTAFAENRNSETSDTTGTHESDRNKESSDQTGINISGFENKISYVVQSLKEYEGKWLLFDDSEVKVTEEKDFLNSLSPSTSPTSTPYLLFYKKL
# How it was run: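 In 50mM HEPES pH 7.8 containing 0.5mM EDTA, 1mM TCEP, 0.1 mg/ml BSA and 0.01% Tween-20, 1nM USP1/UAF1 is exposed to compound for 15 min, then Ub-Rho (150nM final) is added and fluorescence is read over time.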
# [3] = S16 Schwann cell viability assay (CellTiter-Glo assay) (AID 624031);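 further: native untransfected S16 rat Schwann cells; cellular ATP luminescence as a viability measure; plate controls were DMSO-treated cells for no effect and cell-free wells for full effect; nearly all actives have a fitted effect of over 70% in size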
# How it was run: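 Rat S16 Schwann cells without reporter constructs received compound or DMSO for 24 h at 37 °C under 5% CO2. Cellular ATP was then quantified by CellTiter-Glo luminescence, with vehicle wells defined as 0% activity and cell-free wells as reference.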
# [4] = S16 Schwann cell PMP22 intronic element firefly luciferase assay (AID 624032); further: potency means the concentration at half of the fitted maximal effect; nearly all actives have a fitted effect of over 30% in size
# How it was run: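 Rat S16 Schwann cells stably carrying firefly luciferase driven by a PMP22 intronic element, in 10% FBS, treated 24 h at 37 C. ONE-Glo luminescence normalized to PTC124 control and DMSO (0%); curves classed by r2, magnitude and activity.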
# [5] = S16 Schwann cell PMP22 intronic element beta-lactamase assay (AID 624044; calls by dose curve;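 further: 0% = DMSO and -100% = potassium clavulanate positive control; nearly all actives have a fitted effect of over 15% in size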)
# How it was run: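 Rat S16 Schwann cells with beta-Lac driven by a PMP22 intronic element, compound-treated 24 h at 37 °C. LiveBLAzer FRET B/G read: 460 nm normalized to potassium clavulanate vs DMSO; 535 nm FRET as viability; concentration-effect curves classified.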
# [6] = qHTS to identify inhibitors of the type 1 interferon - major histocompatibility complex class I in skeletal muscle: primary screen against the NCATS Mechanism Interrogation Plate v5.0 (MIPE) Libary (AID 1347411); further: potency means the concentration at half of the fitted maximal effect; nearly all actives have a fitted effect of over 65% in size
# How it was run: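 Immortalized human C25cl48 myoblasts with HiBit knocked into endogenous HLA-B*08:01 were stimulated with 4.0 ng/ml IFN-beta and exposed to compounds (11-point 1:3 titration, top 46 uM final) for 24 hrs at 37 C; HiBiT lytic luminescence measured.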
# [7] = Primary qHTS for inhibitors of nuclear receptor binding SET domain protein 2 (NSD2) in an RCH-ACV wild type WT cells (2C) (AID 1645877); further: potency means the concentration at half of the fitted maximal effect; nearly all actives have a fitted effect of over 70% in size
# [8] = biological target: Glutathione peroxidase 1 (Homo sapiens) (UniProt P07203); experiment: Primary qHTS Assay for Inhibitors of Recombinant Selenoprotein Glutathione Peroxidase 1 (GPX1) (AID 1845191); further: nearly all actives have a fitted effect of over 65% in size
# Glutathione peroxidase 1 (Homo sapiens), sequence (P07203 whole entry, looked up): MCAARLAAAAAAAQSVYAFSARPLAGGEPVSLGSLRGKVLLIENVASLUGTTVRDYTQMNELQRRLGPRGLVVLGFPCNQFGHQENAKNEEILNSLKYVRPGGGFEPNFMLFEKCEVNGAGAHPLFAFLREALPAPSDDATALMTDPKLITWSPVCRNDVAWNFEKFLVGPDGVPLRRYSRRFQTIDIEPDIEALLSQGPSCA
# How it was run: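 GR-coupled assay: compounds preincubated 30 min at room temperature with GPX1, then reaction started with CHP; final 10 nM GPX1, 1 mM GSH, 0.5 mM CHP, 0.5 mM NADPH, 100 nM GR, 0.01% BSA, pH 7.5 Tris buffer. NADPH fluorescence (340/450 nm) read at 0 and 15 min.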
# [9] = qHTS drug screen for cell cycle checkpoint inhibitors in PARPi-resistant BRCA-mutant ovarian cancer cell lines. (AID 1963452; calls by dose curve); conditions: PEO1/OlaR viability, CellTiter-Glo luminescence, 96 h, stronger effect = lower value
# How it was run: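 PEO1, PEO4 and PEO1/OlaR ovarian cancer cells, 600 per well, exposed 96 h at 37C to a dilution series. Viability read by CellTiter-Glo luminescence, normalized to DMSO and empty wells; activity summarized as Z-AUC.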
# [10] = qHTS profiling for inhibitors of Plasmodium falciparum proliferation (AID 504749); further: potency means the concentration at half of the fitted maximal effect; nearly all actives have a fitted effect of over 60% in size; conditions: P. falciparum in erythrocytes, SYBR Green DNA, 72 h
# How it was run: (§1)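 Readout was DNA-dye fluorescence from lysed cultures, ex 485/em 535 nm. Parasitized red cells had grown 72 h with compound; data scaled between 0.29 uM artemisinin and DMSO wells and corrected using vehicle-only plates.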
# [11] = system: 3D7; experiment: as above; conditions: P. falciparum in erythrocytes, SYBR Green DNA, 72 h; series mostly up to 28.7 µM
# How it was run: as §1
# [12] = system: 7G8; experiment: as above; conditions: P. falciparum in erythrocytes, SYBR Green DNA, 72 h; series mostly up to 28.7 µM
# How it was run: as §1
# [13] = system: AA1029; experiment: as above; conditions: P. falciparum in erythrocytes, SYBR Green DNA, 72 h; series mostly up to 28.7 µM
# How it was run: as §1
# [14] = system: AS120; experiment: as above; conditions: P. falciparum in erythrocytes, SYBR Green DNA, 72 h; series mostly up to 28.7 µM
# How it was run: as §1
# [15] = system: ATS189; experiment: as above; conditions: P. falciparum in erythrocytes, SYBR Green DNA, 72 h; series mostly up to 28.7 µM
# How it was run: as §1
# [16] = system: ATS95; experiment: as above; conditions: P. falciparum in erythrocytes, SYBR Green DNA, 72 h; series mostly up to 28.7 µM
# How it was run: as §1
# [17] = system: C2A; experiment: as above; conditions: P. falciparum in erythrocytes, SYBR Green DNA, 72 h; series mostly up to 28.7 µM
# How it was run: as §1
# [18] = system: CP185; experiment: as above; conditions: P. falciparum in erythrocytes, SYBR Green DNA, 72 h; series mostly up to 28.7 µM
# How it was run: as §1
# [19] = system: CP191; experiment: as above; conditions: P. falciparum in erythrocytes, SYBR Green DNA, 72 h; series mostly up to 28.7 µM
# How it was run: as §1
# [20] = system: CP192; experiment: as above; conditions: P. falciparum in erythrocytes, SYBR Green DNA, 72 h; series mostly up to 28.7 µM
# How it was run: as §1
# [21] = system: CP194; experiment: as above; conditions: P. falciparum in erythrocytes, SYBR Green DNA, 72 h; series mostly up to 28.7 µM
# How it was run: as §1
# [22] = system: CP201; experiment: as above; conditions: P. falciparum in erythrocytes, SYBR Green DNA, 72 h; series mostly up to 28.7 µM
# How it was run: as §1
# [23] = system: CP203; experiment: as above; conditions: P. falciparum in erythrocytes, SYBR Green DNA, 72 h; series mostly up to 28.7 µM
# How it was run: as §1
# [24] = system: CP211; experiment: as above; conditions: P. falciparum in erythrocytes, SYBR Green DNA, 72 h; series mostly up to 28.7 µM
# How it was run: as §1
# [25] = system: CP215; experiment: as above; conditions: P. falciparum in erythrocytes, SYBR Green DNA, 72 h; series mostly up to 28.7 µM
# How it was run: as §1
# [26] = system: CP217; experiment: as above; conditions: P. falciparum in erythrocytes, SYBR Green DNA, 72 h; series mostly up to 28.7 µM
# How it was run: as §1
# [27] = system: CP237; experiment: as above; conditions: P. falciparum in erythrocytes, SYBR Green DNA, 72 h; series mostly up to 28.7 µM
# How it was run: as §1
# [28] = system: CP238; experiment: as above; conditions: P. falciparum in erythrocytes, SYBR Green DNA, 72 h; series mostly up to 28.7 µM
# How it was run: as §1
# [29] = system: CP247; experiment: as above; conditions: P. falciparum in erythrocytes, SYBR Green DNA, 72 h; series mostly up to 28.7 µM
# How it was run: as §1
# [30] = system: CP250; experiment: as above; conditions: P. falciparum in erythrocytes, SYBR Green DNA, 72 h; series mostly up to 28.7 µM
# How it was run: as §1
# [31] = system: CP252; experiment: as above; conditions: P. falciparum in erythrocytes, SYBR Green DNA, 72 h; series mostly up to 28.7 µM
# How it was run: as §1
smiles,measurement,setting,value
CO[C@H]1/C=C/O[C@@]2(C)Oc3c(C)c(O)c4c(O)c(c(/C=N\N5CCN(C6CCCC6)CC5)c(O)c4c3C2=O)NC(=O)/C(C)=C\C=C\[C@H](C)[C@H](O)[C@@H](C)[C@@H](O)[C@@H](C)[C@H](OC(C)=O)[C@@H]1C,outcome,[1],inactive
same,Potency,[2],56200 nM (active)
same,outcome,[3],inactive
same,Potency,[4],10200 nM (active)
same,outcome,[5],inactive
same,Potency,[6],18600 nM (active)
same,Potency,[7],20900 nM (active)
same,Potency,[8],inactive
same,Z-AUC,[9],-0.749 (inactive)
same,Z-AUC,[9]; measured here: PEO1 parental Z-AUC,-0.895
same,Z-AUC,[9]; measured here: PEO4 Z-AUC,-0.603
same,Potency,[10]; parasite line A,1580 nM (active)
same,Potency,[10]; parasite line B,631 nM (active)
same,Potency,[11],1260 nM (active)
same,Potency,[12],141 nM (active)
same,Potency,[13],1260 nM (active)
same,Potency,[14],126 nM (active)
same,Potency,[15],1410 nM (active)
same,Potency,[16],1260 nM (active)
same,Potency,[17],2510 nM (active)
same,Potency,[18],1580 nM (active)
same,Potency,[19],1000 nM (active)
same,Potency,[20],4780 nM (active)
same,Potency,[21],4260 nM (active)
same,Potency,[22],5360 nM (active)
same,Potency,[23],3790 nM (active)
same,Potency,[24],4260 nM (active)
same,Potency,[25],4260 nM (active)
same,Potency,[26],1410 nM (active)
same,Potency,[27],224 nM (active)
same,Potency,[28],2240 nM (active)
same,Potency,[29],1410 nM (active)
same,Potency,[30],3160 nM (active)
same,Potency,[31],1410 nM (active)

# Source: PubChem BioAssay (NCATS)
